According to PubChem BioAssay (NCI):
Compounds without any hit were thinned out: in the full panel of roughly 79,000, 15% have a hit. Unmarked numbers belong to inactive results. Activity calls are given as the source filed them. No stated cut-off is given here; in the data, active means growth inhibition above about 70%; inactive means the rest.

Tests used:
[1] = NCI Yeast Anticancer Drug Screen. Data for the rad50 strain (AID 155);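 further: 0% = growth of vehicle-only cultures of the same strain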; details: S. cerevisiae rad50 strain growth inhibition, active compounds read high
Method in brief: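 Genetically altered yeast (DNA repair pathway); compound treatment; growth inhibition vs vehicle ctrl.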

[2] = NCI Yeast Anticancer Drug Screen. Data for the mec2-1 strain (AID 157); details: S. cerevisiae mec2-1 strain, active compounds read high
Method in brief: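 Strain: mec2-1 (DNA repair/cell cycle alteration). Compound exposure, then growth measured; inhibition expressed relative to vehicle.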

[3] = NCI Yeast Anticancer Drug Screen. Data for the sgs1 mgt1 strain (AID 161);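 further: 0% = growth of cultures given vehicle only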; details: S. cerevisiae sgs1 mgt1 strain, active compounds read high
Method in brief: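 Read-out: growth inhibition vs vehicle controls. Cells: mutant yeast strain deficient in DNA damage repair.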

[4] = NCI Yeast Anticancer Drug Screen. Data for the cln2 rad14 strain (AID 165);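 further: 0% = growth equal to vehicle treated cultures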; details: S. cerevisiae cln2 rad14 strain, active compounds read high
Method in brief: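 Compounds are applied to the cln2 rad14 yeast strain, and growth is then compared with that of vehicle-treated cultures to give inhibition.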

[5] = NCI Yeast Anticancer Drug Screen. Data for the bub3 strain (AID 167); details: S. cerevisiae bub3 mutant strain, active compounds read high
Method in brief: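 Yeast carrying a defined mutation is treated with each compound, and growth is compared with that of vehicle-exposed cells to give inhibition.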

[6] = NCI Yeast Anticancer Drug Screen. Data for the mlh1 rad18 strain (AID 175); details: S. cerevisiae mlh1 rad18 strain growth inhibition, active compounds read high
Method in brief: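 Read-out is yeast growth inhibition, calculated against vehicle-only controls. The compound was applied to a strain engineered with DNA damage repair alterations.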

[7] = at 5.0 µM (retest, dose inferred, filed as 0.5)
[8] = at 50.0 µM (retest, dose inferred, filed as 5.0)

Compound	growth inhibition [1, 7]	growth inhibition [1, 8]	growth inhibition ([1]; at 50.0 µM)	growth inhibition [2, 7] [%]	growth inhibition [2, 8]	growth inhibition ([2]; at 50.0 µM)	growth inhibition [3, 7]	growth inhibition [3, 8]	growth inhibition ([3]; at 50.0 µM)	growth inhibition [4, 7] [%]	growth inhibition [4, 8]	growth inhibition ([4]; at 50.0 µM)	growth inhibition [5, 7]	growth inhibition [5, 8]	growth inhibition ([5]; at 50.0 µM)	growth inhibition [6, 7]	growth inhibition [6, 8]	growth inhibition ([6]; at 50.0 µM)
O=C(C[N+]1(CCc2ccccc2)CCOCC1)c1ccc(-c2ccccc2)cc1	2%	52%	79.3% (active)	19	71% (active)	92.5% (active)	-5%	93% (active)	96.7% (active)	-5	34%	98.4% (active)	-2%	66%	92.8% (active)	12%	93% (active)	98.2% (active)
CC(CCOP(=O)(O)OCCC(C)CC(C)(C)C)CC(C)(C)C (stereo not given)	-3%	20%	11.8%	-9	13%	62.6%	-4%	52%	35.4%	-2	45%	51%	-19%	10%	71.4% (active)	3%	19%	47.8%
CNc1cc(SC)nc(N)n1	3%	-7%	89.7% (active)	-2	-3%	94.3% (active)	1%	-9%	92.8% (active)	-1	0%	91.8% (active)	-1%	-1%	75.4% (active)	0%	-4%	95% (active)
Cn1nc(N)c2cccnc21	3%	19%	-1.25%	-5	3%	1.7%	-1%	6%	14.3%	3	1%	45.1%	2%	2%	-6.1%	1%	10%	0.35%
CCC(Sc1ccccc1[N+](=O)[O-])[N+](=O)[O-] (stereo not given)	1%	0%	88.7% (active)	0	-4%	90.8% (active)	3%	-1%	49.1%	-2	-6%	43.7%	0%	-11%	97.1% (active)	-1%	1%	55.1%
O=C(Nc1ccc(Cl)cc1Cl)OC(Cn1cncn1)c1ccc(Cl)cc1Cl (stereo not given)	71% (active)	71% (active)	91.2% (active)	67	67%	91.4% (active)	77% (active)	77% (active)	90.5% (active)	66	66%	88.7% (active)	72% (active)	72% (active)	92.5% (active)	77% (active)	77% (active)	90.5% (active)
O=[N+]([O-])c1ccc(NS(=O)(=O)c2ccccc2)c(NS(=O)(=O)c2ccccc2)c1	15%	75% (active)	81.5% (active)	14	76% (active)	73.4% (active)	20%	81% (active)	83.2% (active)	27	32%	82.1% (active)	6%	43%	80.1% (active)	11%	90% (active)	71.7% (active)
CC(=O)NCCN(C)C	2%	-1%	93.5% (active)	2	-4%	97% (active)	6%	-1%	84.1% (active)	-2	-3%	85.7% (active)	-3%	0%	92.5% (active)	4%	4%	88.8% (active)
Cc1cn(C(C#N)=C(C#N)C#N)c2ccccc12	0%	25%	14.4%	6	11%	22.5%	-8%	32%	-4.65%	-2	26%	-37.4%	-2%	-3%	18.2%	1%	16%	-16.2%
N=c1scc(-c2ccccc2)n1/N=C/c1cccnc1	1%	95% (active)	96.6% (active)	3	96% (active)	86.3% (active)	7%	98% (active)	96.5% (active)	11	95% (active)	96.2% (active)	5%	96% (active)	50.6%	-14%	96% (active)	95.8% (active)
CCC(=O)N(CCC(C)C)c1ccccc1	3%	7%	11.8%	-2	2%	-2.15%	0%	1%	-8.65%	3	4%	41.1%	3%	-11%	-18.6%	3%	2%	-11.9%
CC1(C)COC(C)(C(=O)O)OC1	2%	-5%	51.6%	-2	-1%	-3.35%	4%	2%	-5.8%	0	-6%	-50.7%	-4%	0%	-1.8%	6%	-1%	-8%
O=c1oc(-c2ccccc2Br)ns1	0%	99% (active)	98.8% (active)	3	100% (active)	99.6% (active)	9%	99% (active)	99.4% (active)	4	99% (active)	89.8% (active)	-8%	99% (active)	97.5% (active)	6%	99% (active)	99.3% (active)
CC1=CC(O)(c2nc3ccccc3s2)CC(C)(C)C1 (stereo not given)	3%	60%	69.7%	6	61%	56.1%	-1%	61%	64.2%	-2	51%	47.7%	15%	31%	41.4%	-2%	69%	66.4%
Oc1ccc(Cc2cccc(Br)c2)c(O)c1	-2%	99% (active)	99.3% (active)	-4	99% (active)	99.3% (active)	-2%	99% (active)	99.3% (active)	-9	99% (active)	99.2% (active)	-3%	99% (active)	99.4% (active)	-3%	99% (active)	99.2% (active)
CSc1nc(SC)c2cn(Cc3ccccc3)nc2n1	-2%	94% (active)	55.5%	-3	95% (active)	52.1%	-5%	97% (active)	80.7% (active)	-8	85% (active)	26.2%	4%	92% (active)	42.8%	-2%	95% (active)	63.8%
Cc1c(F)c(C)c(C(=O)O)c(C)c1F	26%	99% (active)	99.4% (active)	27	98% (active)	99.5% (active)	20%	99% (active)	99.5% (active)	8	99% (active)	99.2% (active)	11%	99% (active)	99.2% (active)	27%	100% (active)	99.6% (active)
O=C1COC(=O)/C1=C\C=C\c1ccccc1	5%	55%	95.6% (active)	8	84% (active)	91% (active)	13%	78% (active)	99% (active)	1	94% (active)	95.4% (active)	-5%	43%	97.2% (active)	2%	68%	99% (active)
CN(C)c1cc[c]([Sn]([c]2ccc(N(C)C)cc2)([c]2ccc(N(C)C)cc2)[c]2ccc(N(C)C)cc2)cc1	0%	0%	72.5% (active)	4	4%	34.1%	-9%	-9%	37%	-12	-12%	34.4%	-12%	-12%	49.4%	-18%	-18%	78.8% (active)
O=c1c2cnccc2cc2c3ccccc3ccn12	47%	93% (active)	91.8% (active)	12	58%	41.5%	9%	64%	6.75%	3	42%	74.8% (active)	5%	37%	2.45%	26%	87% (active)	64%
